For some of these results: Results with a measured potency or affinity are listed apart. Activity calls are given as the source filed them.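 How the source made its calls, unless noted: active means compound raising the membrane signal above positive-control mean plus 3 SD in both repeats, and a primary screen hit; inactive means the rest.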
How the values were obtained:
[1] = tested on: TRPC4 beta (transient receptor potential cation channel C4), mouse; test: activators of mouse TRPC4 channel, confirmation, cell-based, Fluo4 calcium, HEK293 TRPC4beta/mu-opioid, duplicates, 10 µM (AID 2426;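 active means fluorescence ratio normalized to control raised more than 50% in primary screen plus both repeat runs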); conditions: Fluo4 calcium fluorescence, at 10 µM; active compounds read high
[2] = tested on: transient receptor potential cation channel C4 beta (TRPC4), mouse; test: activators of mouse TRPC4 channel, confirmation, cell-based, second round, Fluo4, HEK293 TRPC4beta/mu-opioid, 1 µM (AID 2461;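 active means primary screen active and over 50% activation in each of two duplicate runs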); conditions: Fluo4 calcium fluorescence, at 1 µM; active compounds read high
[3] = tested on: TRPC4 (transient receptor potential cation channel C4 beta), mouse; test: positive allosteric modulators of mouse TRPC4, confirmation, cell-based, second round, Fluo-4, HEK293 TRPC4beta/mu-opioid, 1 µM (AID 2554;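 active means primary screen hit whose fluorescence ratio, in both repeats, exceeds the weak agonist control mean by 3 SD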); conditions: DAMGO EC20, Fluo-4 calcium flux, at 1 µM; active compounds read high
[4] = tested on: TRPC4 beta (transient receptor potential cation channel C4), mouse; test: positive allosteric modulators of mouse TRPC4, confirmation, cell-based, Fluo-4, HEK293 TRPC4beta/mu-opioid (AID 2555;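 active means primary screen hit whose calcium fluorescence ratio, in both repeats, exceeds the weak agonist control mean by 3 SD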); conditions: DAMGO EC20, Fluo-4 calcium flux, at 10 µM; active compounds read high
[5] = biological target: Short transient receptor potential channel 4 (Mus musculus) (UniProt Q9QUQ5); test: inhibitors of mouse TRPC4 channel, confirmation, cell-based, Fluo4, HEK293 TRPC4beta/mu-opioid (AID 2636;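 active means calcium signal cut by more than 3 SD below the full-agonist control yet still positive, in both repeats and the earlier primary screen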); conditions: DAMGO, Fluo4 calcium flux, at 10 µM; active compounds read high
[6] = biological target: Short transient receptor potential channel 4 (Mus musculus) (UniProt Q9QUQ5); test: inhibitors of mouse TRPC4 channel, confirmation, cell-based, second round, Fluo4, HEK293 TRPC4beta/mu-opioid, 1 µM (AID 2637;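 active means calcium signal ratio cut to more than 3 SD under the fully stimulated control mean yet still positive, in both repeats and the primary screen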); conditions: Fluo4 calcium flux, DAMGO, at 1 µM; active compounds read high
[7] = biological target: Short transient receptor potential channel 4 (Mus musculus) (UniProt Q9QUQ5); test: mouse TRPC4 channel activators, dose response, cell-based, HEK293 TRPC4/mu-opioid, Fluo-4 calcium (AID 434937;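 active means primary screen activator hit with a dose response curve and TRPC4 channel activation at any tested dose; inactive means no activation, no dose response, or not a primary hit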)
[8] = biological target: Short transient receptor potential channel 4 (Mus musculus) (UniProt Q9QUQ5); test: TRPC4 positive allosteric modulators, dose response, cell-based, HEK293 TRPC4/mu-opioid, Fluo-4 calcium, EC20 DAMGO (AID 434941;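 active means earlier screen potentiator hit that boosts the TRPC4 ion channel at some dose, with a dose response; inactive means no potentiation, no dose response, or not a prior hit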;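 further: calcium entry triggered by an EC20 dose of DAMGO at the co-expressed mu-opioid receptor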)
[9] = biological target: Short transient receptor potential channel 4 (Mus musculus) (UniProt Q9QUQ5); test: mouse TRPC4 channel inhibitors, dose response, cell-based, HEK293 TRPC4/mu-opioid, Fluo-4 calcium (AID 434942;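 active means primary screen inhibitor hit that blocks the TRPC4 channel at some tested dose, yielding a dose curve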)
[10] = biological target: Short transient receptor potential channel 6 (Mus musculus) (UniProt Q61143); test: inhibition of mouse TRPC6 channel, confirmation, selectivity assay for TRPC4 inhibitor project, cell-based, HEK293, membrane potential dye, duplicate (AID 434948;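 active means active in primary screen and both duplicates, each dropping signal beyond three positive-control SD with fluorescence still positive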); conditions: HEK293 TRPC6, membrane potential dye fluorescence, at 10 µM, stimulated with maximal-effect acetylcholine; active compounds read high
[11] = biological target: Short transient receptor potential channel 6 (Mus musculus) (UniProt Q61143); test: activation of mouse TRPC6 channel, confirmation, selectivity assay for TRPC4 activator project, cell-based, HEK293, membrane potential dye, duplicate (AID 434950;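 active means membrane potential signal rise above negative control mean plus 3 SD in both duplicates, also active in the earlier TRPC4 screen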;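 on activation: 0% = buffer only wells and 100% = acetylcholine maximal-effect wells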); conditions: HEK293 TRPC6, membrane potential fluorescence, at 10 µM; active compounds read high
[12] = biological target: Short transient receptor potential channel 6 (Mus musculus) (UniProt Q61143); test: TRPC6 potentiation by TRPC4 potentiator hits, confirmation, selectivity assay for TRPC4 potentiator project, HEK293 cells, membrane potential dye, duplicate (AID 434952); conditions: HEK293 TRPC6, membrane potential dye fluorescence, at 10 µM, maximal acetylcholine added after compound; active compounds read high
[13] = biological target: Short transient receptor potential channel 4 (Mus musculus) (UniProt Q9QUQ5); test: calcium flux activators in TRPC4/5HT1a cells, counter-screen for TRPC4 activator project, cell-based, second counter screen, HEK293 TRPC4/5HT1a, Fluo-4 (AID 434977;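 active means calcium signal rise above buffer-control mean plus 5 SD in both duplicates, and also a hit in the primary screen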); conditions: Fluo-4 calcium flux, at 10 µM; active compounds read high
[14] = calcium flux inhibitors in TRPC4/5HT1a cells, confirmation, counter-screen for TRPC4 inhibitor project, cell-based, second counter screen, HEK293 TRPC4/5HT1a, Fluo-4 (AID 434978;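 active means primary screen active whose calcium signal fell more than 3 SD beyond the full-serotonin control mean in both duplicate plates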;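 further: serotonin given first at submaximal then at maximal dose after compound preincubation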); conditions: Fluo-4 calcium flux, at 10 µM, serotonin added to trigger calcium flux; active compounds read high
[15] = tested on: TRPC4 (mouse), co-expressed with 5HT1a in HEK293; test: calcium flux potentiators in TRPC4/5HT1a cells, confirmation, counter-screen for TRPC4 potentiator project, cell-based, second counter screen, HEK293 TRPC4/5HT1a, Fluo-4 (AID 434979;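 active means signal rise over 3 SD above mean of control wells given weak agonist, in both repeats and first screen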); conditions: Fluo-4 calcium flux, at 10 µM, serotonin added at its EC20 dose; active compounds read high
[16] = calcium flux activation in mu-opioid HEK293 cells, confirmation, counter-screen for TRPC4 activator project, cell-based, HEK293 mu-opioid receptor line (AID 449723;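 active means hit in primary screen, with calcium signal over 5 SD above buffer well mean in both duplicates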;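 further: counter screen cells carry the mu-opioid receptor alone and lack TRPC4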); conditions: Fluo-4 calcium fluorescence, at 10 µM; active compounds read high
[17] = calcium flux enhancement in mu-opioid HEK293 cells, confirmation, counter-screen for TRPC4 allosteric potentiator project, cell-based, HEK293 mu-opioid receptor line (AID 449724;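 active means calcium signal rise more than 3 SD above the low-dose agonist control mean, in both duplicate plates and the primary screen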); conditions: Fluo-4 calcium flux, at 10 µM, compound added before EC20 DAMGO stimulus; active compounds read high

Sequence of Short transient receptor potential channel 4 (Mus musculus) (Q9QUQ5 whole entry, looked up): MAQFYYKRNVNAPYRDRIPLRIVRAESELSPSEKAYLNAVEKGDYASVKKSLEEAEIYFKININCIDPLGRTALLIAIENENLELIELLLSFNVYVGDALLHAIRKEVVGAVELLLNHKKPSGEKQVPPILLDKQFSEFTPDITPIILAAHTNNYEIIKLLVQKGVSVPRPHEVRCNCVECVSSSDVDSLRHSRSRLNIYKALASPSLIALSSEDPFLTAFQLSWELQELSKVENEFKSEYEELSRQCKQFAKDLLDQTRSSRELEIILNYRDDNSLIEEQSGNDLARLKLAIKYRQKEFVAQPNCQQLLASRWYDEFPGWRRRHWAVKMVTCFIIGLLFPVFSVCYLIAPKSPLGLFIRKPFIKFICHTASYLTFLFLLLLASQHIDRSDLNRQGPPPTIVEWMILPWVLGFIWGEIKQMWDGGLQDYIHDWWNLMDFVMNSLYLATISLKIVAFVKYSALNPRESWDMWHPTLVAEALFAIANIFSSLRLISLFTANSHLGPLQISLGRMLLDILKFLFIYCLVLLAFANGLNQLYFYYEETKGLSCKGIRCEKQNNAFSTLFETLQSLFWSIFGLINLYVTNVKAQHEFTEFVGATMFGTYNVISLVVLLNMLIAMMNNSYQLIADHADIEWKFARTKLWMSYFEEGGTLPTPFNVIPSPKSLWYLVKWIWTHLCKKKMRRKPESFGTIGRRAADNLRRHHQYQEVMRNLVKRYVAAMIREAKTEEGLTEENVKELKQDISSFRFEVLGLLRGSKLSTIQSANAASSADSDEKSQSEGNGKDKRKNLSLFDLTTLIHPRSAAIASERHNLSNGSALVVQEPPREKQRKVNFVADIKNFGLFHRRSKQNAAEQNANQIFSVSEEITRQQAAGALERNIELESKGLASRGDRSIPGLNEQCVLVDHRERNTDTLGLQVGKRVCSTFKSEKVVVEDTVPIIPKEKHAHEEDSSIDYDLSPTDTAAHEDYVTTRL
Sequence of Short transient receptor potential channel 6 (Mus musculus) (Q61143 whole entry, looked up): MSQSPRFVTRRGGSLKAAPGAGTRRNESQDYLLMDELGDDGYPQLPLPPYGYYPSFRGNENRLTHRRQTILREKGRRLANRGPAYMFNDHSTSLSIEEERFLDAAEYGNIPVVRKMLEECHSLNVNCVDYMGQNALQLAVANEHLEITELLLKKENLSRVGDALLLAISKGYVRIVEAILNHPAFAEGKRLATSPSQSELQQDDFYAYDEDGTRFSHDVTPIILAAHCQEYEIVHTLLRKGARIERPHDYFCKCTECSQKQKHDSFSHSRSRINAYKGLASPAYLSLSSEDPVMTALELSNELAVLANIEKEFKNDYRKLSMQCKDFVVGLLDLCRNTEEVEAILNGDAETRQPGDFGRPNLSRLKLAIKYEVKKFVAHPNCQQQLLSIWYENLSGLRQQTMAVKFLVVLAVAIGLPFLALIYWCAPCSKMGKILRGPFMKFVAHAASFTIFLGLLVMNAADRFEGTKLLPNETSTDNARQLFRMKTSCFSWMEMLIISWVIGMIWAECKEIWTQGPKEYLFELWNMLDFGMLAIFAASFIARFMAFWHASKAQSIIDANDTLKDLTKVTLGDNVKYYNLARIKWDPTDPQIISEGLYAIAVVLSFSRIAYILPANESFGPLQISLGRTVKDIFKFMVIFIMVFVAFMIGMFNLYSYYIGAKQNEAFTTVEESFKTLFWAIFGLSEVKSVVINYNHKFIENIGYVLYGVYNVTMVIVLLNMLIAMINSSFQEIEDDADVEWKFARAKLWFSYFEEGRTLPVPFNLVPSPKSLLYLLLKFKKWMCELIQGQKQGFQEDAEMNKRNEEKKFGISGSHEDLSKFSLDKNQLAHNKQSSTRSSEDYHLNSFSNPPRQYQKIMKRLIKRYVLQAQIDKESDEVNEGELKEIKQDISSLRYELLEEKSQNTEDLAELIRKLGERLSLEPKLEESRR

CC(=O)Nc1ccc(S(=O)(=O)N2CCN(CCCOc3cc(C)ccc3C)CC2)cc1
inactive: outcome [1] | outcome [2] | outcome [3] | outcome [5] | outcome [6] | outcome [7] | outcome [8] | outcome [9] | outcome [10] | outcome [11] | outcome [12] | outcome [13] | outcome [14] | outcome [15] | outcome [16] | outcome [17]
active: potentiation [4] 24%

O=C(NCc1ccccc1Cl)/C(=C\c1cccnc1)NC(=O)c1ccccc1
inactive: outcome [1] | outcome [2] | outcome [3] | outcome [4] | outcome [5] | outcome [6] | outcome [7] | outcome [8] | outcome [9] | outcome [10] | outcome [11] | outcome [12] | outcome [13] | outcome [14] | outcome [15] | outcome [16] | outcome [17]

COC(=O)c1ccc(/C=N/N2CCN(Cc3ccc(C)cc3C)CC2)cc1
active: potentiation [3] 6% | potentiation [4] 22% | potentiation [15] 28.6%
inactive: outcome [1] | outcome [2] | outcome [5] | outcome [6] | outcome [7] | outcome [8] | outcome [9] | outcome [10] | outcome [11] | outcome [12] | outcome [13] | outcome [14] | outcome [16] | outcome [17]

CCCCN(C)CCNC(=S)Nc1ccc2nc(N3CCN(CC)CC3)cc(C)c2c1
inactive: outcome [1] | outcome [2] | outcome [4] | outcome [5] | outcome [6] | outcome [7] | outcome [8] | outcome [9] | outcome [10] | outcome [11] | outcome [12] | outcome [13] | outcome [14] | outcome [16] | outcome [17]
active: potentiation [3] 11% | potentiation [15] 18%

CN(C)c1ccc(NC(=O)C2C3C=CC(C3)C2C(=O)O)cc1 (centres undefined)
inactive: outcome [1] | outcome [2] | outcome [3] | outcome [4] | outcome [5] | outcome [6] | outcome [7] | outcome [8] | outcome [9] | outcome [10] | outcome [11] | outcome [12] | outcome [13] | outcome [14] | outcome [15] | outcome [16] | outcome [17]

CC(C)CCOc1ccc(C(=O)NCC(c2ccco2)N(C)C)cc1 (centres undefined)
inactive: outcome [1] | outcome [2] | outcome [3] | outcome [4] | outcome [6] | outcome [7] | outcome [8] | outcome [9] | outcome [10] | outcome [11] | outcome [12] | outcome [13] | outcome [14] | outcome [15] | outcome [16] | outcome [17]
active: inhibition [5] 89%

CC(CCc1ccc(O)cc1)N(C)CCc1ccccc1 (centres undefined)
inactive: outcome [1] | outcome [2] | outcome [3] | outcome [4] | outcome [5] | outcome [6] | outcome [7] | outcome [8] | outcome [9] | outcome [10] | outcome [11] | outcome [12] | outcome [13] | outcome [14] | outcome [15] | outcome [16] | outcome [17]

COc1cc(/C=C/C(=O)OCC(=O)Nc2c(C)n(C)n(-c3ccccc3)c2=O)ccc1OCC#N
inactive: outcome [1] | outcome [2] | outcome [3] | outcome [4] | outcome [5] | outcome [6] | outcome [7] | outcome [8] | outcome [9] | outcome [10] | outcome [12] | outcome [13] | outcome [14] | outcome [15] | outcome [16] | outcome [17]
active: activation [11] 39.5%

CCOc1ccc(CN2CCCC(CNC(=O)c3ccc(F)cc3)C2)cc1CO (centres undefined)
inactive: outcome [1] | outcome [2] | outcome [3] | outcome [4] | outcome [5] | outcome [6] | outcome [7] | outcome [8] | outcome [9] | outcome [10] | outcome [11] | outcome [12] | outcome [13] | outcome [14] | outcome [15] | outcome [16] | outcome [17]

COc1ccc(/C=C(\C#N)C(=O)N2CCOCC2)cc1Br
inactive: outcome [1] | outcome [2] | outcome [3] | outcome [5] | outcome [6] | outcome [7] | outcome [8] | outcome [9] | outcome [10] | outcome [11] | outcome [12] | outcome [13] | outcome [14] | outcome [16] | outcome [17]
active: potentiation [4] 17% | potentiation [15] 20.4%

Cc1[nH]nc(-c2ccc(O)cc2O)c1-c1nc2ccccc2s1
inactive: outcome [1] | outcome [2] | outcome [3] | outcome [4] | outcome [5] | outcome [6] | outcome [7] | outcome [8] | outcome [9] | outcome [10] | outcome [11] | outcome [12] | outcome [13] | outcome [14] | outcome [15] | outcome [16] | outcome [17]

Cc1ccc(C(C)C)c(OCCCCN2CCNCC2)c1
active: potentiation [3] 11% | potentiation [15] 23.8%
inactive: outcome [1] | outcome [2] | outcome [4] | outcome [5] | outcome [6] | outcome [7] | outcome [8] | outcome [9] | outcome [10] | outcome [11] | outcome [12] | outcome [13] | outcome [14] | outcome [16] | outcome [17]

OC1(c2ccc(Br)cc2)CN(c2ccccc2)C2=[N+]1CCS2 (centres undefined)
inactive: outcome [1] | outcome [2] | outcome [3] | outcome [4] | outcome [5] | outcome [6] | outcome [7] | outcome [8] | outcome [9] | outcome [10] | outcome [12] | outcome [13] | outcome [14] | outcome [15] | outcome [16] | outcome [17]
active: activation [11] 36.5%

CN(Cc1ccco1)C(=O)Cn1ncc2c([nH]c3ccccc32)c1=O
inactive: outcome [1] | outcome [2] | outcome [3] | outcome [5] | outcome [6] | outcome [7] | outcome [8] | outcome [9] | outcome [10] | outcome [11] | outcome [12] | outcome [13] | outcome [14] | outcome [16] | outcome [17]
active: potentiation [4] 10% | potentiation [15] 61.1%

Cc1cccc(N2CCN(C(=O)C3(S(=O)(=O)c4ccc(Cl)cc4)CC3)CC2)c1C
active: potentiation [4] 13% | potentiation [15] 15.1%
inactive: outcome [1] | outcome [2] | outcome [3] | outcome [5] | outcome [6] | outcome [7] | outcome [8] | outcome [9] | outcome [10] | outcome [11] | outcome [12] | outcome [13] | outcome [14] | outcome [16] | outcome [17]

Cc1ccc(C[n+]2cccc(-c3ccccc3)c2)c(C)c1
inactive: outcome [1] | outcome [2] | outcome [3] | outcome [4] | outcome [5] | outcome [6] | outcome [7] | outcome [8] | outcome [9] | outcome [10] | outcome [11] | outcome [12] | outcome [13] | outcome [14] | outcome [15] | outcome [16] | outcome [17]

O=C(Nc1cccc(C(F)(F)F)c1)c1cccc(NS(=O)(=O)c2ccc(O)c(C(=O)O)c2)c1
inactive: outcome [1] | outcome [2] | outcome [3] | outcome [4] | outcome [5] | outcome [6] | outcome [7] | outcome [8] | outcome [9] | outcome [10] | outcome [11] | outcome [12] | outcome [13] | outcome [14] | outcome [15] | outcome [16] | outcome [17]
